# From PubChem BioAssay AID602346 (Broad Institute, 2012)
# The campaign covered roughly 340,000 compounds. About 1,200 (0.35%) were called active. Cut-off read from the data, not from the text of the source: active = inhibition above about 50% (passing the limit was not always enough); inconclusive = no clear call, values can overlap the other calls; inactive = below about 31%. This excerpt belongs to a sample that is enriched for actives.
# Assay: blockers of Vif multimerization in cells – imaging, HEK293T, single point, primary screen (AID 602346)
# Conditions: Vif self-association by quenched fluorescence, 24 h, at 7.49 µM, hits give high values
row,Compound,inhibition
1,O=C1[C@H]2[C@@H](c3ccc(C(F)(F)F)cc3)N[C@]3(CCCN(Cc4ccc(Cl)cc4)C3=O)[C@H]2C(=O)N1Cc1ccccc1,2.09% (inactive)
2,Cn1c(N)cc(-c2ccc(F)cc2)c(C#N)c1=O,-9.36% (inactive)
3,COc1cccc(CNC(=O)c2nnn(CC(=O)Nc3cc(C)ccc3C)c2N)c1,9.65% (inactive)
4,CC(=O)N(CC(O)CO)c1c(I)c(C(=O)NCC(O)CO)c(I)c(C(=O)NCC(O)CO)c1I (stereo not given),62% (active)
5,COc1ccc(-c2ccc(C(=O)NCCN3CCOCC3)c3occc23)c(C)c1,-8.68% (inactive)
6,COCOCCn1cc(CN2CCS(=O)(=O)N(Cc3ccc(-c4ccc(OC)cc4)cc3)C(CC(C)C)C2=O)nn1 (stereo not given),1.43% (inactive)
7,COc1ccc(CC(N)c2csc(NC(=O)Cc3ccccc3)n2)cc1 (stereo not given),-11.3% (inactive)
8,CCCCCCNC(=O)O[C@H]1CN(C(=O)OC(C)C)N(C(=O)OC(C)C)[C@@H]2CN(S(=O)(=O)c3ccc(C)cc3)C[C@]12O,-2.14% (inactive)
9,CN(C)CCNC(=O)c1cccc(-c2cnc3c(NC=O)cc(-c4cccc(C(F)(F)F)c4)cn23)c1,5.61% (inactive)
10,Cc1ccc(C)c(S(=O)(=O)Nc2cccc(-n3cnnn3)c2)c1,69.3% (active)
11,CCOCCC(=O)Nc1ccc2c(c1)c(=O)n(C)n2-c1ccc2ccccc2c1,34.9% (inactive)
12,COC(=O)c1ccc(NCc2cc(O)ccc2O)cc1,101% (active)
13,Cc1ccc(-c2cnc(C(O)c3cc(Cl)cc(Cl)c3)[nH]2)cc1 (stereo not given),-6.84% (inactive)
14,CC(=O)Nc1cc(-c2ccccc2N(C)C)cn2c(-c3ccc(F)c(Cl)c3)cnc12,-4.22% (inactive)
15,O=C(NC1=CC(=O)c2ccccc2C1=O)c1ccccc1,120% (active)
16,COc1cccc(-n2c(SCC(=O)c3c[nH]c4ccccc34)nc3ccccc3c2=O)c1,-2.01% (inactive)
17,CN1CCN(/N=C/c2ccc(-c3ccc([N+](=O)[O-])cc3)o2)CC1,-7.47% (inactive)
18,C[C@@H]1CN([C@@H](C)CO)S(=O)(=O)c2ccc(C#Cc3cccc(F)c3)cc2O[C@H]1CN(C)S(=O)(=O)c1cn(C)cn1,-26.5% (inactive)
19,CC(C)Oc1cc(F)ccc1-c1cc(C(=O)Nc2cccc(Cl)c2)[nH]n1,-9.5% (inactive)
20,CC1(C(=O)NCc2ccc(F)c(F)c2)Cc2c(-c3ccc4c(c3)OCO4)ccnc2O1 (stereo not given),-5.82% (inactive)
21,O=C(COc1ccccc1Cl)Nc1ccc(C(=O)c2ccc(C(=O)O)cc2)cc1,21.3% (inactive)
22,Cc1ccc(Cn2c(C)c(C(=O)NCc3ccccc3C(F)(F)F)sc2=O)cc1,4.56% (inactive)

row,Compound,inhibition
1,O=C(O)c1ccccc1-c1ccccc1C(=O)Nc1nccs1,13.1% (inactive)
2,COC(=O)c1ccc(COc2ccc(/C=N/NC(=O)C(=O)Nc3ccc(OC)cc3)cc2OC)o1,4.89% (inactive)
3,COc1ccc(OC)c(NC(=O)COC(=O)Cc2ccsc2)c1,9.67% (inactive)
4,CC1(C(=O)Nc2cccc3cccnc23)CCN1C(=O)CCC1CCCC1 (stereo not given),-1.65% (inactive)
5,OC(c1cc(Cl)cc(Cl)c1)c1ncc(-c2ccccc2C(F)(F)F)[nH]1 (stereo not given),7.62% (inactive)
6,CC(C)c1cccc(-c2csc(C(O)c3ccccc3)n2)c1 (stereo not given),-7.2% (inactive)
7,CCC(=O)Nc1ccc(S(=O)(=O)Nc2c(NC)c3ccccc3oc2=O)cc1,-6.99% (inactive)
8,COc1ccc(NC(=O)ON=C2c3ccccc3-c3ccccc32)cc1,-9.14% (inactive)
9,CN(C)C(=O)c1cccc(-c2cnc3sc(NCc4ccc5c(c4)OCO5)nn23)c1,-12% (inactive)
10,COc1ccc(CC(N)c2csc(NC(=O)Nc3ccc(C(C)C)cc3)n2)cc1 (stereo not given),-7.74% (inactive)
11,N#CC(=C1CCCC1)c1nc(-c2ccc(Cl)cc2)cs1,3% (inactive)
12,Nc1c(N(Cc2ccco2)C(=O)c2cccc(F)c2)c(=O)[nH]c(=O)n1Cc1ccccc1,6.01% (inactive)
13,Nc1nnc2c(C(F)(F)F)nc3ccccc3n12,44% (inactive)
14,Cc1ccc2[nH]c(=O)c(-c3nc4c(C)cccn4c3NCc3ccco3)cc2c1,-12.9% (inactive)
15,CN(C)C(=O)CCc1ccc2c3c([nH]c2c1)[C@]1(C)[C@@H](C(=O)N2CCCCC2)C[C@H](CC(=O)NCCC2=CCCCC2)C(=O)N1CC3,71.8% (active)
16,CC1CCN(CC(=O)Nc2nccs2)CC1,50.9% (active)
17,CC(C)=CCc1ccc(O)c(=O)cc1C(C)C,114% (active)
18,CC(C)CC1C(=O)N(Cc2cn(Cc3ccco3)nn2)CCS(=O)(=O)N1Cc1ccc(-c2ccc(Cl)c(Cl)c2)cc1 (stereo not given),0.356% (inactive)
19,O=C(/C=C\c1cn(-c2ccccc2)nc1-c1cccs1)N1CCOCC1,87.7% (active)
20,CCCOc1ccc(F)cc1-c1cc(C(=O)NCc2ccc(F)cc2)[nH]n1,14.3% (inactive)
21,COc1cc(NC(=O)c2ccccc2)c(OC)cc1NC(=O)Cc1ccccc1,-4.83% (inactive)
22,CCc1nc2ccc(C(=O)Nc3cc(-c4ccccc4)ccc3OC)cn2c1N(CC)CC(=O)N(C)C,-11.6% (inactive)

row,Compound,inhibition
1,CC1(C)CC(=O)C=C(NCCCNC2CCCCC2)C1,-5.64% (inactive)
2,Cc1ccc(Cc2cnc(N)s2)o1,-1.08% (inactive)
3,CC(=NNC(=O)c1ccc2nc[nH]c2c1)c1ccc(Br)cc1,63.5% (active)
4,CCOc1ccc(CCN2C(=S)N([C@@H](CC(C)C)CN3CCC[C@@H]3CN3C(=S)NC[C@@H]3Cc3ccc(O)cc3)C[C@@H]2Cc2ccc(O)cc2)cc1,1.22% (inactive)
5,O=C1CCCN2N=C(SCC(=O)Nc3ccc(Br)cc3)SC2=N1,59.2% (active)
6,COc1ccc(C(CNC(=O)COc2ccccc2OC)N2CCCCC2)cc1 (stereo not given),-2.23% (inactive)
7,O=S(=O)(Nc1cccc(-n2cnnn2)c1)c1cnc(Cl)c(Cl)c1,-0.268% (inactive)
8,COc1ccc(C(=O)NCc2nnc(SCC(=O)Nc3cccc(OC)c3)o2)cc1,19% (inactive)
9,COc1ccccc1C(C)NC(=O)Cc1ccsc1 (stereo not given),98.8% (active)
10,COc1ccc(-c2nn(-c3ccccc3)cc2/C=C\C(=O)N2CCOCC2)cc1[N+](=O)[O-],1.35% (inactive)
11,N#Cc1cc([N+](=O)[O-])ccc1Oc1cccc(/C=N/NC(=O)c2ccc(Cl)cc2)c1,-18.6% (inactive)
12,Cc1ccc(C)c(N2CCN(S(=O)(=O)c3ccc4c(c3)oc(=O)n4C)CC2)c1,-13.1% (inactive)
13,CC(=O)Nc1cc(-c2ccc(N3CCN(C)CC3)cc2)cn2c(-c3ccc(F)cc3)cnc12,-22.4% (inactive)
14,CCN(CC)CCn1c2ccc(Cl)cc2c2nc(C)sc21,16.1% (inactive)
15,CN(Cc1ccc(C(F)(F)F)cc1)C(=O)[C@H]1O[C@@H](n2cnc3c(N)ncnc32)[C@H](O)[C@@H]1O,-5.61% (inactive)
16,COc1cc(OC)cc(C(=O)N[C@H](C(=O)Nc2nc3ccccc3[nH]2)C(C)C)c1,116% (active)
17,O=C(NCc1cccc(Cl)c1)C1CCC(=O)N(C2CC2)C1 (stereo not given),-0.951% (inactive)
18,Cc1ccc(C(NC(=O)C2CCN(CCOc3ccc(Cl)cc3Cl)CC2)c2ccccn2)cc1 (stereo not given),4.63% (inactive)
19,NC(c1csc(NC(=O)Nc2cccc(C(F)(F)F)c2)n1)C1CCCCC1 (stereo not given),-1.56% (inactive)
20,CC(=O)NC(Cc1c[nH]c2ccccc12)C(=O)NCCc1ccccc1 (stereo not given),50.4% (active)
21,NC(c1csc(NC(=O)Nc2ccccc2Oc2ccccc2)n1)c1ccccc1Cl (stereo not given),-9.54% (inactive)
22,O=C(COc1ccccc1Cl)Nc1ccccc1C(=O)NC1CC1,-13.2% (inactive)

row,Compound,inhibition
1,CCOC(=O)[C@H]1Nc2ccc(Cl)cc2[C@@H]2[C@H]1C1CC(c3ccccc31)N2C(=O)OCc1ccccc1 (stereo not given in full),2.38% (inactive)
2,O=C(Nc1ccc2oc(-c3ccccc3F)nc2c1)c1ccco1,4.71% (inactive)
3,COc1cccc(CNc2nc3cc(-c4csc5ccccc45)sc3c(=O)n2C)c1,-4.94% (inactive)
4,COc1ccc(-c2cc(C(F)(F)F)nc(S(C)(=O)=O)n2)cc1OC,90.1% (active)
5,COc1ccc(CNC(=O)[C@H](Cc2c[nH]c3ccccc23)NC(C)=O)cc1OC,-6.67% (inactive)
6,N#C/C(=C1\CCCN1)c1nc(-c2ccccc2)cs1,61.4% (active)
7,CC(OC(=O)c1ccc(Cl)cc1O)C(=O)NCCC1=CCCCC1 (stereo not given),11.7% (inactive)
8,CC(C)OCCCNc1ncnc2c1[nH]c1ccc(F)cc12,65.5% (active)
9,O=C(NCc1cccnc1)Nc1cccc(NC(=O)NCc2cccnc2)c1F,56% (active)
10,COc1ccccc1CNC(=O)c1cc(-c2cc(Cl)ccc2C)n[nH]1,20.2% (inactive)
11,COc1ccc(OC)c(NC(=O)C2(C)CCN2C(=O)Cc2ccccc2)c1 (stereo not given),2.75% (inactive)
12,CN(C)C(=O)CCc1ccc2c3c([nH]c2c1)[C@]1(CCc2ccccc2)[C@@H](C(=O)N2CCCCC2)C[C@H](CC(=O)NCCC2=CCCCC2)C(=O)N1CC3,2.36% (inactive)
13,COc1ccc(CC(NC(C)=O)C(=O)NC2CCN(C(=O)Nc3ccc(C#N)cc3)CC2)cc1OC (stereo not given),-4.35% (inactive)
14,COC(=O)Nc1nc2ccc(Sc3ccccc3)cc2[nH]1,57% (active)
15,COc1ccc(C(=O)N[C@H](C(=O)NCc2ccccc2)C(C)C)cc1,4.63% (inactive)
16,COc1ccc(C2CC(c3ccc([N+](=O)[O-])cc3)=NN2C(C)=O)cc1 (stereo not given),1.95% (inactive)
17,COC(=O)c1ccc(NCC(=O)c2ccccc2)cc1,3.71% (inactive)
18,COc1ccc(-c2cc(NC(C)=O)c3ncc(-c4cc(OC)c(OC)c(OC)c4)n3c2)cn1,-2.19% (inactive)
19,O=C(NCc1cccnc1)c1ccccc1NC(=O)c1c(F)cccc1F,-6.43% (inactive)
